Assay outcomes as filed in PubChem.
Sampled rows, rich in hits. Any-hit rate of the full collection: about 7.4%.
FLuc modulator: qHTS profiling assay for firefly luciferase inhibitor/activator using purifed enzyme and Km concentrations of substrates (counterscreen for miR-21 project). Luciferin 4-monooxygenase (Photinus pyralis), P08659. Potency, µM (series often up to 57.5 µM), for inactives: at the highest dose activity change, negative = inhibition, actives largely listed as inhibitors. AID 588342, 2011. purified FLuc, Km substrates, luminescence inhibition. hit rate 6.9% among 360,000;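 also: plate controls were vehicle for no effect and reference inhibitor for full effect; nearly all actives have a fitted effect of over 55% in size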
Target sequence (P08659 whole entry, looked up): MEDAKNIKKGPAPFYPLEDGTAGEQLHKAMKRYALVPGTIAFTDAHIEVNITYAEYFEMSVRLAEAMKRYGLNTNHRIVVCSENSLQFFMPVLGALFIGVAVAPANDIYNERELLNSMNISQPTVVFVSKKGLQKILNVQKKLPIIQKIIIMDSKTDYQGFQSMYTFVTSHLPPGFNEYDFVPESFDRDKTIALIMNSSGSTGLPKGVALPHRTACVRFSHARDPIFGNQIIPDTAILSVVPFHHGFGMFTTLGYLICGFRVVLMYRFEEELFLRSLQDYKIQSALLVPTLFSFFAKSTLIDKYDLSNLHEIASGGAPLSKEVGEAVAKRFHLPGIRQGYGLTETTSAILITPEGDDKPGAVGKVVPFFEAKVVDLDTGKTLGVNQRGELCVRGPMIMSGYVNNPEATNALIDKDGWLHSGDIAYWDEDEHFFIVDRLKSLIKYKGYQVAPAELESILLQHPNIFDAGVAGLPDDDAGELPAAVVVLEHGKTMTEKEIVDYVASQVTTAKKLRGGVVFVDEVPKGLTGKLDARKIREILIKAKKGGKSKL
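Purified P. pyralis luciferase, 10 nM final, with Km-level 10 uM D-luciferin and 10 uM ATP in 50 mM Tris acetate pH 7.5, 10 mM Mg acetate, 0.01% Tween-20, 0.05% BSA; 6-point qHTS titration about 60 µM downward; luminescence read.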
Rab9 promoter act: qHTS Assay for Rab9 Promoter Activators; Potency, µM (highest dose often 9.22 µM), inactives show top-dose activation, negative = inhibition, usual class: activators; Huh7 Rab9 promoter-luciferase reporter, luminescence, 24 h; hit rate 2.8% among 320,000; AID 485297, 2010; also: % of control where 0% means no effect; nearly all actives have a fitted effect of over 60% in size
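Cells were plated at 1500 per well in reduced-serum medium with 10% FBS and left 2 h. Compound in DMSO was then added for 24 h at 37 °C. Reporter signal was read by luminescence after 10 min with luciferase detection reagent.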
NPC1 prom act: qHTS Assay for NPC1 Promoter Activators; Huh7 NPC1 promoter luciferase reporter, 24 h; Potency, µM (titrated, usually from 9.22 µM), without a hit: top-dose activation, hits mostly activators; hit rate 2.4% among 320,000; also: % of control where 0% means no effect; nearly all actives have a fitted effect of over 60% in size
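Quantitative HTS used a cell-based reporter: Huh7 cells stably bearing the NPC1 promoter upstream of luciferase were treated with compounds for 24 h, and promoter activation was read as luminescence.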
SMN2 splice up: qHTS Assay for Enhancers of SMN2 Splice Variant Expression. HEK293 SMN2-luciferase splicing reporter, luminescence, 30-36 h. Potency, µM (titrated, usually from 46.1 µM), for inactives: at the highest dose activity change, positive = activation, most hits filed as activators. hit rate 2.8% among 210,000. AID 1458, 2008; also: % of control where 0% means no effect; nearly all actives have a fitted effect of over 55% in size
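HEK293 cells carry an SMN2 minigene-luciferase reporter in which exon 7 inclusion puts luciferase in frame. Cells were seeded at 2000 cells/well, attached for 10-12 hours, then exposed to compounds for 30-36 hours at 37C before ONE-Glo luminescence.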
ELG1 genotox: qHTS screen for small molecules that induce genotoxicity in human embryonic kidney (HEK293T) cells expressing luciferase-tagged ELG1 | hit rate 1.3% among 330,000 | Potency, µM (top dose mostly 46 µM), for inactives: at the highest dose activity change, positive = activation, most hits filed as activators | HEK293T ELG1-luciferase reporter, luminescence, 16 h; also: % of control where 0% means no effect; nearly all actives have a fitted effect of over 60% in size
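Cells (2,000/well) expressing the ELG1-luciferase fusion are dosed by pin tool and kept 16 hr at 37 °C, 5% CO2. Signal comes from ONE-Glo luciferase reagent after 30 min at room temperature.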
KinaseGlo FLuc: Counterscreen for Luciferase (Kinase-Glo TM) Inhibition | Luciferin 4-monooxygenase (Photuris pensylvanica), Q27757 | Kinase-Glo luciferase, ATP luminescence, 8 min | Potency, µM (titrated, usually from 38.3 µM), inactives show at the highest dose activity change, negative = inhibition, usual class: inhibitors | hit rate 0.28% among 200,000 | AID 1379, 2008; also: % is scaled to controls: 0 for no effect and ±100 for the full control effect; nearly all actives have a fitted effect of over 60% in size
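Recombinant Kinase-Glo luciferase, 10 uM ATP (linear range), luciferin; imidazole pH 7.2 / KCl / MgCl2 / Tween / BSA buffer; 8 min RT; luminescence.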
The depositor's hits bear a star; [ ] = remark or other dose. Calls follow the shape of the dose curve; as a rule, active = well fitted curve in the direction sought with a large enough effect; inconclusive = small, poorly fitted or top-dose-only effect, or another doubt; inactive = no such curve, though single readings can be large; an effect the other way counts as inactive or inconclusive. Potency is read from the fitted curve at half-maximal effect.

How did O=C(O)c1cccc(N2CCCC2=O)c1 do in these assays?
FLuc modulator: -17.9%; Rab9 promoter act: -0.8%; NPC1 prom act: -0.5%; SMN2 splice up: -2.1%; ELG1 genotox: 3.5%; KinaseGlo FLuc: 7.2%

What do the screens show for `CCOc1ncccc1C(=O)N1CCN(c2cc(Cl)ccc2C)CC1`?
FLuc modulator: -9.0%; Rab9 promoter act: -9.5%; NPC1 prom act: -23.3%; SMN2 splice up: -0.3%; ELG1 genotox: -1.4%; KinaseGlo FLuc: -3.9%

Results for O=C(COC(=O)c1ccc(F)cc1F)NC(=O)Nc1ccc2c(c1)OCCO2 ?
FLuc modulator: -18.4%; Rab9 promoter act: 1.9%; NPC1 prom act: 15.1%; ELG1 genotox: 10.2%

What do the screens show for `Fc1ccc(CSc2ccc(-c3cccs3)nn2)cc1`?
FLuc modulator: inconclusive; Rab9 promoter act: inconclusive; NPC1 prom act: inconclusive; SMN2 splice up: 5.01µM*; ELG1 genotox: inconclusive; KinaseGlo FLuc: -3.2%

How did CCCCCCn1cnc2c(oc3nc4c(cc32)CCCC4)c1=O do in these assays?
FLuc modulator: inconclusive; Rab9 promoter act: 3.16µM*; NPC1 prom act: inconclusive; SMN2 splice up: 11.2µM*; ELG1 genotox: 13.9%; KinaseGlo FLuc: 0.1%

What do the screens show for `CC1CC(C)CN(S(=O)(=O)c2ccc(NC(=O)c3ccc(=O)[nH]c3)cc2)C1` (stereo not given)?
FLuc modulator: 2.6%; Rab9 promoter act: -16.9%; NPC1 prom act: -25.9%; ELG1 genotox: 15.1%

Results for CCN(CC)c1ccc(C=Nc2cccnc2Cl)c(O)c1 ?
FLuc modulator: 2.39µM*; Rab9 promoter act: -5.3%[1.84 µM]; NPC1 prom act: -6.4%; ELG1 genotox: -1.0%

How did Cc1cccnc1NC(=S)Nc1ccc(Br)cc1Cl do in these assays?
FLuc modulator: 4.78µM*; Rab9 promoter act: 3.16µM*; NPC1 prom act: 3.16µM*; SMN2 splice up: 25.1µM*; ELG1 genotox: inconclusive; KinaseGlo FLuc: -4.0%

Results for Cc1ccc(C2C3=C(CC(C)(C)CC3=O)N(CCN3CCOCC3)C3=C2C(=O)CC(C)(C)C3)cc1 ?
FLuc modulator: -9.1%; Rab9 promoter act: 3.55µM*; NPC1 prom act: -3.4%; SMN2 splice up: -7.6%; ELG1 genotox: -1.9%; KinaseGlo FLuc: -2.6%

What do the screens show for `CCOC(=O)CN1C(=O)S/C(=C/c2ccc3c(c2)n(C)c(=O)n3C)C1=O`?
FLuc modulator: inconclusive; Rab9 promoter act: -4.8%; NPC1 prom act: 0.0%; SMN2 splice up: 15.8µM*; ELG1 genotox: 20.6µM*; KinaseGlo FLuc: 0.6%

How did O=C(CNC(=O)c1ccc(Br)cc1)c1ccc(Br)cc1 do in these assays?
FLuc modulator: 2.9%; Rab9 promoter act: 8.3%; NPC1 prom act: -1.9%; ELG1 genotox: 1.6%

What do the screens show for `CC(C)(C)c1cc(OC(=O)c2ccccc2F)ccc1O`?
FLuc modulator: 26.9µM*; Rab9 promoter act: -1.7%; NPC1 prom act: 0.5%; ELG1 genotox: -0.7%; KinaseGlo FLuc: -1.1%

How did COC(=O)c1[nH]c2ccccc2c1NC(=O)C(C)N1CC(C)OC(C)C1 (stereo not given) do in these assays?
FLuc modulator: -0.9%; Rab9 promoter act: 7.7%; NPC1 prom act: -2.4%; ELG1 genotox: -2.5%

How did Cc1ccc(-c2cccc(OC(=O)c3ccccc3F)c2)cc1 do in these assays?
FLuc modulator: 5.36µM*; Rab9 promoter act: 6.6%; NPC1 prom act: -7.7%; SMN2 splice up: 16.6%; ELG1 genotox: 8.2%; KinaseGlo FLuc: -9.4%

How did CSc1cccc(NC(=O)c2sc3nc4n(c(=O)c3c2C)CCC4)c1 do in these assays?
FLuc modulator: 26.9µM*; Rab9 promoter act: inconclusive; NPC1 prom act: 3.55µM*; ELG1 genotox: inconclusive

How did O=C(OCC(=O)N1CCCCC1)c1cc(NS(=O)(=O)c2ccc(Cl)c([N+](=O)[O-])c2)ccc1O do in these assays?
FLuc modulator: inconclusive; Rab9 promoter act: -3.0%; NPC1 prom act: -5.1%; SMN2 splice up: -15.2%; ELG1 genotox: 6.9%; KinaseGlo FLuc: 9.9%

How did Cc1ccc(C(=O)COC(=O)CCC(=O)Nc2ccccc2Cl)cc1[N+](=O)[O-] do in these assays?
FLuc modulator: 0.1%; Rab9 promoter act: 6.0%; NPC1 prom act: -0.5%; SMN2 splice up: 20.2%; ELG1 genotox: -1.0%; KinaseGlo FLuc: -1.1%

What do the screens show for `Nc1ccc(C(=O)Nc2ccc3nc(-c4cccnc4)[nH]c3c2)cc1`?
FLuc modulator: 16.9µM*; Rab9 promoter act: 6.4%; NPC1 prom act: -5.6%; SMN2 splice up: 12.9%; ELG1 genotox: 2.0%; KinaseGlo FLuc: -3.2%

What do the screens show for `Cc1ccc(CNc2ccc(-c3nc(-c4ccccn4)no3)cc2[N+](=O)[O-])cc1`?
FLuc modulator: -17.4%
